{"source": "PubChem BioAssay AID1345085", "about": "(National Center for Advancing Translational Sciences (NCATS), 2018)", "note": "Records with an inconclusive call do not appear. Unmarked numbers belong to inactive results. The source made the active and inactive calls. Calls come from the whole dose curve; as a rule, active = well fitted cell-killing curve with a large enough effect; inconclusive = small, poorly fitted or top-dose-only effect, or effect the other way; inactive = no such curve, though single readings can be large or run the other way. % is set by controls: 0 for no effect and ±100 for the full control effect; potency is the fitted concentration of half-maximal effect."}
{"tested_on": "HeLa", "assay": "Confirmatory qHTS for gynecologic anti-cancer compounds from libraries of approved drugs and bioactive compounds; note: nearly all actives have a fitted effect of over 55% in size", "details": "gynecologic cancer cell panel viability, ATPlite luminescence, 48 h; series mostly up to 57.6 µM; activity change, negative = viability loss: at the top concentration", "summary_of_the_method": "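1,000 cells/well; 16 h pre-incubation 37 C, 5% CO2; pin-transferred cpd in DMSO, 11 conc (1:3), 57.5 uM–0.977 nM; 48 h; ATPlite, 15 min RT; luminescence → IC50.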", "units": {"activity change, negative = viability loss": "%"}}
{"compound": "CC(=O)O[C@H]1C(=O)[C@@]2(C)[C@H]([C@H](OC(=O)c3ccccc3)[C@]3(O)C[C@H](OC(=O)[C@H](O)[C@@H](NC(=O)c4ccccc4)c4ccccc4)C(C)=C1C3(C)C)[C@]1(OC(C)=O)CO[C@@H]1C[C@@H]2O", "Potency": "0.0163 µM (active)"}
{"compound": "Cc1cnc(Nc2cccc(CN3CCOCC3)c2)nc1Nc1cccc(S(=O)(=O)NC(C)(C)C)c1", "Potency": "1.72 µM (active)"}
{"compound": "Cc1nc2ccc(CN(C)c3ccc(C(=O)NC(CCC(=O)O)C(=O)O)s3)cc2c(=O)[nH]1", "note": "(configuration not stated)", "Potency": "0.0544 µM (active)"}
{"compound": "COc1cc2c(cc1-c1c(C)noc1C)ncc1[nH]c(=O)n(C(C)c3ccccn3)c12", "note": "(configuration not stated)", "Potency": "0.544 µM (active)"}
{"compound": "COc1ccc(CCC(=O)c2c(O)cc(O[C@@H]3O[C@H](CO)[C@@H](O)[C@H](O)[C@H]3O[C@@H]3O[C@@H](C)[C@H](O)[C@@H](O)[C@H]3O)cc2O)cc1O", "activity change, negative = viability loss": 3.93}
{"compound": "OC[C@H]1O[C@@H](n2cnc3c(=S)nc[nH]c32)[C@H](O)[C@@H]1O", "Potency": "4.32 µM (active)"}
{"compound": "Oc1cn2c(n1)Nc1ccc(Cl)c(Cl)c1C2", "Potency": "0.0106 µM (active)"}
{"compound": "O=C(O)C1(Cc2cccc(Nc3nccs3)n2)CCC(Oc2cccc(Cl)c2F)CC1", "note": "(configuration not stated)", "Potency": "1.22 µM (active)"}
{"compound": "O=C(Nc1cccnc1)N1CCC(Cc2cccc(Oc3ccc(C(F)(F)F)cn3)c2)CC1", "Potency": "3.85 µM (active)"}
{"compound": "CN1CCN(CCOc2cc(OC3CCOCC3)c3c(Nc4c(Cl)ccc5c4OCO5)ncnc3c2)CC1", "activity change, negative = viability loss": 1.73}
{"compound": "CNc1nc(Nc2ccc(C(=O)N3CCOCC3)cc2OC)ncc1Cl", "Potency": "6.85 µM (active)"}
{"compound": "CNc1nccc(-c2cccnc2Oc2cc(C(=O)Nc3cccc(C(F)(F)F)c3)ccc2C)n1", "Potency": "15.3 µM (active)"}
{"compound": "Cc1cc(C(=O)N2CCN(c3cccc(Cl)c3)CC2)n(-c2ccccc2)n1", "Potency": "2.17 µM (active)"}
{"compound": "O=C(/C=C/c1cccc(S(=O)(=O)Nc2ccccc2)c1)NO", "Potency": "5.3 µM (active)"}
{"compound": "NC1(c2ccc(-c3nc4ccn5c(=O)[nH]nc5c4cc3-c3ccccc3)cc2)CCC1", "activity change, negative = viability loss": 5.7}
{"compound": "CCCCN(CCCC)CC(O)c1cc(Cl)cc2c1-c1ccc(Cl)cc1/C2=C/c1ccc(Cl)cc1", "note": "(configuration not stated)", "activity change, negative = viability loss": -17.5}
{"compound": "CC(C)n1nc(-c2cc3cc(O)ccc3[nH]2)c2c(N)ncnc21", "Potency": "5.44 µM (active)"}
{"compound": "COc1cccc2c1C(=O)c1c(O)c3c(c(O)c1C2=O)C[C@@](O)(C(=O)CO)C[C@@H]3O[C@H]1C[C@H](N)[C@H](O[C@@H]2CCCCO2)[C@H](C)O1", "Potency": "12.2 µM (active)"}
{"compound": "CC[C@]1(O)C[C@@H]2CN(CCc3c([nH]c4ccccc34)[C@@](C(=O)OC)(c3cc4c(cc3OC)N(C)[C@H]3[C@@](O)(C(=O)OC)[C@H](OC(C)=O)[C@]5(CC)C=CCN6CC[C@]43[C@@H]65)C2)C1", "Potency": "0.122 µM (active)"}
{"compound": "CS(=O)(=O)c1ccc(C(=O)Nc2ccc(Cl)c(-c3ccccn3)c2)c(Cl)c1", "activity change, negative = viability loss": 17.4}
{"compound": "CC(C)Nc1cc(-c2c[nH]c(C(=O)N[C@H](CO)c3cccc(Cl)c3)c2)c(Cl)cn1", "Potency": "21.7 µM (active)"}
{"compound": "CN[C@@H](C)C(=O)N[C@H]1CN(C(=O)CC(C)C)CC[C@H]2CC[C@@H](C(=O)NC(c3ccccc3)c3ccccc3)N2C1=O", "activity change, negative = viability loss": -6.64}
{"compound": "O=C(Nc1cn[nH]c1-c1nc2ccc(CN3CCOCC3)cc2[nH]1)NC1CC1", "Potency": "0.0432 µM (active)"}
{"compound": "C[C@@]1(C(=O)Nc2ccc(F)nc2)CCCN1c1nc(Nc2cc(C3CC3)[nH]n2)c2cccn2n1", "Potency": "0.968 µM (active)"}
{"compound": "CN(c1nccc(=O)[nH]1)C1CCN(c2nc3ccccc3n2Cc2ccc(F)cc2)CC1", "activity change, negative = viability loss": -16.7}
{"compound": "Nc1nc(Cl)nc2c1ncn2C1OC(CO)C(O)C1F", "note": "(configuration not stated)", "activity change, negative = viability loss": -14.4}
{"compound": "O=C1c2c(O)ccc(O)c2C(=O)c2c(NCCNCCO)ccc(NCCNCCO)c21", "Potency": "2.43 µM (active)"}
{"compound": "CN(C)c1ccc(-c2nc3ncc(Cl)c(N4CCN(CC(=O)Nc5nccs5)CC4)c3[nH]2)cc1", "Potency": "2.37 µM (active)"}
{"compound": "Cc1ccc(C(=O)N(CCCN)C(c2nc3cc(Cl)ccc3c(=O)n2Cc2ccccc2)C(C)C)cc1", "note": "(configuration not stated)", "Potency": "0.0172 µM (active)"}
{"compound": "Cn1cc(-c2[nH]c3cc(NC(=O)[C@H](N)C4CCCCC4)cc4c3c2C=NNC4=O)cn1", "Potency": "1.72 µM (active)"}
{"compound": "CC1(C)[C@@H](O)CC[C@]2(C)[C@H]3C(=O)C=C4[C@@H]5C[C@@](C)(C(=O)O)CC[C@]5(C)CC[C@@]4(C)[C@]3(C)CC[C@@H]12", "activity change, negative = viability loss": 44.9}
{"compound": "CCCCc1oc2ccccc2c1C(=O)c1cc(I)c(OCCN(CC)CC)c(I)c1", "Potency": "50.1 µM (active)"}
